# Measurements taken from publication PMC7862700, “An all-to-all approach to the identification of sequence-specific readers for epigenetic DNA modifications on cytosine”.
# Tests used:
# Test in all cases: DAPPL (digital affinity profiling via proximity ligation, sequencing); 10 mM Tris-HCl pH 7.5, 50 mM NaCl, 1 mM DTT, 4% glycerol, room temperature, 30 min; GST-TFs on glutathione beads, 16-mer random dsDNA library, 0.1% formaldehyde crosslink after washing; high values mean tight binding
# FEV = molecular target: T1, FEV (Homo sapiens, UniProt Q99581 1-238); conditions: protein: recombinant; tags: N-terminal GST; dsDNA, one strand shown
# T1 sequence: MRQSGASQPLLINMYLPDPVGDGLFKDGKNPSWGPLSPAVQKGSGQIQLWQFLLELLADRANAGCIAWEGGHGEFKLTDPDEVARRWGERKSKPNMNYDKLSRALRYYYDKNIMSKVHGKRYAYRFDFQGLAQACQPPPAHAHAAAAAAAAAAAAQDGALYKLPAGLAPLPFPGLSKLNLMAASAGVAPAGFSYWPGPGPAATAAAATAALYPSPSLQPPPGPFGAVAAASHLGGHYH
# Outline: (§1)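 Beads coated with glutathione captured GST-fused human transcription factors that had been expressed in yeast, and the factors were then given DNA barcodes and pooled with a tag-only sample. The pools were incubated with 200 nmole of a random double-stranded 16-mer DNA library in Tris/NaCl/DTT/glycerol buffer for 30 min at room temperature, washed, crosslinked with 0.1% formaldehyde and proximity-ligated with BsaI/T4 ligase at 37 °C for 1 h. PCR amplification and Illumina NextSeq500 sequencing came last. Binding signal is each hexamer's read frequency for a factor divided by its frequency for the tag-only sample.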
# ETV5 = ETV5 (Homo sapiens, UniProt P41161 1-510); conditions: protein: recombinant; tags: N-terminal GST; dsDNA, one strand shown
# Outline: as §1
# HSF1 = HSF1 (Homo sapiens, UniProt Q00613 1-529); conditions: protein: recombinant; tags: N-terminal GST; chain copies: 3; dsDNA, one strand shown
# Outline: as §1
# SPIC = molecular target: T2, SPIC (Homo sapiens, UniProt Q8N5J4 1-248); conditions: protein: recombinant; tags: N-terminal GST; dsDNA, one strand shown
# T2 sequence: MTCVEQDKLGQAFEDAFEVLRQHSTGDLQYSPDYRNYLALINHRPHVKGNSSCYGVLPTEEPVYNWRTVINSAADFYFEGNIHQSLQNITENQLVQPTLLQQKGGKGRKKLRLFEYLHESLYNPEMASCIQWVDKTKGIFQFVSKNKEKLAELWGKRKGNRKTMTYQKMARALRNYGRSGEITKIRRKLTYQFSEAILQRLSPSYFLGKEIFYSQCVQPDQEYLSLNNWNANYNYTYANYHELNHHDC
# Outline: as §1
# ELF4 = ELF4 (Homo sapiens, UniProt Q99607 1-663); conditions: protein: recombinant; tags: N-terminal GST; dsDNA, one strand shown
# Outline: as §1
# ELK4 = molecular target: T3, ELK4 (Homo sapiens, UniProt P28324-2 1-405); conditions: protein: recombinant; tags: N-terminal GST; dsDNA, one strand shown
# T3 sequence: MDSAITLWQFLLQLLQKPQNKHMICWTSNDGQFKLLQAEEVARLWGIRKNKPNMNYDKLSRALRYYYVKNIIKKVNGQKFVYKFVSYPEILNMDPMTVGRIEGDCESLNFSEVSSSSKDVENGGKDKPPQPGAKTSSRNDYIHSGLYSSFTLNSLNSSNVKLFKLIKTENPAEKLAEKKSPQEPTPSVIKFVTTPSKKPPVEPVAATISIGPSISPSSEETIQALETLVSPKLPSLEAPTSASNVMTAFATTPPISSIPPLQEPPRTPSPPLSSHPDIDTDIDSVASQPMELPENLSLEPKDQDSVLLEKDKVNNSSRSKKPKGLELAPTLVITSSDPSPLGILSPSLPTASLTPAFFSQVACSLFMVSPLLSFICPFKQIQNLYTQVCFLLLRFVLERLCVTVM
# Outline: as §1
# ETV2 = molecular target: T4, ETV2 (Homo sapiens, UniProt O00321 1-342); conditions: protein: recombinant; tags: N-terminal GST; dsDNA, one strand shown
# T4 sequence: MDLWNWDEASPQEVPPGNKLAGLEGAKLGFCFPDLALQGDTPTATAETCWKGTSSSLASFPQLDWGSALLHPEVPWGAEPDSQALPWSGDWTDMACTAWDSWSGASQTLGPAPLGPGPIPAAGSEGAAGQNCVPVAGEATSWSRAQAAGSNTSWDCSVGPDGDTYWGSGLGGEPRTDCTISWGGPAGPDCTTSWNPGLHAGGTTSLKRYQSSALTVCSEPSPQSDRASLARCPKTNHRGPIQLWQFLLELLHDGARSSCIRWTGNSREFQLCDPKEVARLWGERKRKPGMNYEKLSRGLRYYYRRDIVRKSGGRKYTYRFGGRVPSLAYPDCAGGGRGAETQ
# Outline: as §1
# ELF3 = molecular target: T5, ELF3 (Homo sapiens, UniProt P78545 1-371); conditions: protein: recombinant; tags: N-terminal GST; dsDNA, one strand shown
# T5 sequence: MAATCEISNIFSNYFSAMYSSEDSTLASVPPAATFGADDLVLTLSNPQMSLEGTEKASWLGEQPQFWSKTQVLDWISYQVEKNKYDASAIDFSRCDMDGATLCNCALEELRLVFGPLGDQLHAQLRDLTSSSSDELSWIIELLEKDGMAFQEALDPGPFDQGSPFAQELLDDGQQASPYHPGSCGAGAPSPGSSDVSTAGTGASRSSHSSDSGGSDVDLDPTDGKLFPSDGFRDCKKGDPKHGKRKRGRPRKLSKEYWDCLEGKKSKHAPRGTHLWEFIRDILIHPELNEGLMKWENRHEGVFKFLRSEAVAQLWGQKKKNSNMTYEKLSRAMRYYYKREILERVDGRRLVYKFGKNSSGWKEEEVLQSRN
# Outline: as §1
# CRX = CRX (Homo sapiens, UniProt O43186 1-299); conditions: protein: recombinant; tags: N-terminal GST; dsDNA, one strand shown
# Outline: as §1
# ETV1 = ETV1 (Homo sapiens, UniProt P50549 1-477); conditions: protein: recombinant; tags: N-terminal GST; dsDNA, one strand shown
# Outline: as §1
# ERF = molecular target: T6, ERF (Homo sapiens, UniProt P50548 1-548); conditions: protein: recombinant; tags: N-terminal GST; dsDNA, one strand shown
# T6 sequence: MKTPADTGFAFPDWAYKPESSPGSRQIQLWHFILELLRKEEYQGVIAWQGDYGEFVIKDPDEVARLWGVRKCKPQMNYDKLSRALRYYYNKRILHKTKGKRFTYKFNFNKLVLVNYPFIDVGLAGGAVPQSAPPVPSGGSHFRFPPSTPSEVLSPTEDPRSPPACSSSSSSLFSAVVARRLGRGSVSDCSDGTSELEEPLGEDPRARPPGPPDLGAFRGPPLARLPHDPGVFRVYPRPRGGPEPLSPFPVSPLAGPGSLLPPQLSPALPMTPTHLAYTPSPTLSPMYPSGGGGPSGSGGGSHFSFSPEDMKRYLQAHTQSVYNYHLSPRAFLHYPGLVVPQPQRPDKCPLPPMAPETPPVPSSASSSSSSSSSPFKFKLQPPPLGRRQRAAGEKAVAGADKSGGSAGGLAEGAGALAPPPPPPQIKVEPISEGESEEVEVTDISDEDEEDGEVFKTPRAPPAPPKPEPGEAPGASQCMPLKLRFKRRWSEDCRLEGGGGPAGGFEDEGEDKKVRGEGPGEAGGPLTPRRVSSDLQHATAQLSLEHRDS
# Outline: as §1
# ETV3L = molecular target: T7, ETV3L (Homo sapiens, UniProt Q6ZN32 1-361); conditions: protein: recombinant; tags: N-terminal GST; dsDNA, one strand shown
# T7 sequence: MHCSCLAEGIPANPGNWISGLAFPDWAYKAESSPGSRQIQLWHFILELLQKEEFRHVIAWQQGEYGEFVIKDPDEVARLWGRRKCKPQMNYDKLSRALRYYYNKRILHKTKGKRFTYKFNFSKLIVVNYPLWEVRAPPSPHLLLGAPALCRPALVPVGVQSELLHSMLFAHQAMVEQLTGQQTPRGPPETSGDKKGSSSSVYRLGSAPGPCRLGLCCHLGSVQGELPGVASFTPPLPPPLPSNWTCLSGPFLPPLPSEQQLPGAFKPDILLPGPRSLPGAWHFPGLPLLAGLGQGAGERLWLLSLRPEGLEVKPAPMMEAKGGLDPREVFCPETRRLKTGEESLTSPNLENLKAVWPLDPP
# Outline: as §1
# ETS2 = molecular target: T8, ETS2 (Homo sapiens, UniProt P15036 1-469); conditions: protein: recombinant; tags: N-terminal GST; dsDNA, one strand shown
# T8 sequence: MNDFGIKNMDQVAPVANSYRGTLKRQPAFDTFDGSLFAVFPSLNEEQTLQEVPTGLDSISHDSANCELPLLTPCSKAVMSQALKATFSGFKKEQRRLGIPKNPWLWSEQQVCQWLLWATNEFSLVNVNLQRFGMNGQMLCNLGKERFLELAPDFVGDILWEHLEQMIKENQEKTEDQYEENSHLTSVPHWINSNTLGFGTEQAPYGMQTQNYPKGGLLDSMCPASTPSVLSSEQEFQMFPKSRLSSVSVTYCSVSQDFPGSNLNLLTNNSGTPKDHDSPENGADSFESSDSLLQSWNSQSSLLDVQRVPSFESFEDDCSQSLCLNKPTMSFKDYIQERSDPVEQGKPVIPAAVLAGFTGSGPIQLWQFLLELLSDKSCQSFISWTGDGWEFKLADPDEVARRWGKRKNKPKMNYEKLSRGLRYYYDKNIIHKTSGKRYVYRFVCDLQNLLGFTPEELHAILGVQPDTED
# Outline: as §1
# SPDEF = molecular target: T9, SPDEF (Homo sapiens, UniProt O95238 1-335); conditions: protein: recombinant; tags: N-terminal GST; dsDNA, one strand shown
# T9 sequence: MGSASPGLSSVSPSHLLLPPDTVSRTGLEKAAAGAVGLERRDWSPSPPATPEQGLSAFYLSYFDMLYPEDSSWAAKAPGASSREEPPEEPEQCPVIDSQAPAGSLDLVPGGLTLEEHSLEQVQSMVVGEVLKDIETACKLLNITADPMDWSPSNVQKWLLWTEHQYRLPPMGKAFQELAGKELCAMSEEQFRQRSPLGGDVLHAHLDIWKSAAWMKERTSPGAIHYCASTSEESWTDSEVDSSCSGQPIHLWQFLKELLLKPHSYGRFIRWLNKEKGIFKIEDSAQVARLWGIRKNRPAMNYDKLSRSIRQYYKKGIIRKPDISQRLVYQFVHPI
# Outline: as §1
# ETV7 = molecular target: T10, ETV7 (Homo sapiens, UniProt Q9Y603 1-341); conditions: protein: recombinant; tags: N-terminal GST; dsDNA, one strand shown
# T10 sequence: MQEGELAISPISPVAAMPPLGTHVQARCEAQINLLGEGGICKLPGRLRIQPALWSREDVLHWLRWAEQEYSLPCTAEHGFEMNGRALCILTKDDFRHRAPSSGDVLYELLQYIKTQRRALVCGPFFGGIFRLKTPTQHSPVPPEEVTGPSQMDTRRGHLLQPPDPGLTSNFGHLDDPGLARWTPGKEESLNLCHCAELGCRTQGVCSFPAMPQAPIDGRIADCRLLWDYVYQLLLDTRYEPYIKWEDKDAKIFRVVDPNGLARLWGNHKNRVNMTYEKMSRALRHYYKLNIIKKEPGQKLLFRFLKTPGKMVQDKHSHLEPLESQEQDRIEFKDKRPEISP
# Outline: as §1
# ELF5 = molecular target: T11, ELF5 (Homo sapiens, UniProt Q9UKW6-2 1-255); conditions: protein: recombinant; tags: N-terminal GST; dsDNA, one strand shown
# T11 sequence: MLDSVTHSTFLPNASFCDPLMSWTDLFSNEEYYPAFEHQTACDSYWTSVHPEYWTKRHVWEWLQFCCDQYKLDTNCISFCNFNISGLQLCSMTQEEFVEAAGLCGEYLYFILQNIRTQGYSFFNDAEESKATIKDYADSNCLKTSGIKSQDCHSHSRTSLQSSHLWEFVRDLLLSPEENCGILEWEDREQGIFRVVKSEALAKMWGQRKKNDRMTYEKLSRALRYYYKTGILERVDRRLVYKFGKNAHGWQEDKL
# Outline: as §1
# ETV3 = molecular target: T12, ETV3 (Homo sapiens, UniProt P41162-2 1-143); conditions: protein: recombinant; tags: N-terminal GST; dsDNA, one strand shown
# T12 sequence: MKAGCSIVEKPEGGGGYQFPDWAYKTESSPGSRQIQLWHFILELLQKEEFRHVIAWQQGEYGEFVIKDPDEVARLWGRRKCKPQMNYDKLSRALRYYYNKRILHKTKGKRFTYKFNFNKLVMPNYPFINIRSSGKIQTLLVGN
# Outline: as §1
# ETV6 = ETV6 (Homo sapiens, UniProt P41212 1-452); conditions: protein: recombinant; tags: N-terminal GST; dsDNA, one strand shown
# Outline: as §1
# Chain of ETV6 (P41212 whole entry): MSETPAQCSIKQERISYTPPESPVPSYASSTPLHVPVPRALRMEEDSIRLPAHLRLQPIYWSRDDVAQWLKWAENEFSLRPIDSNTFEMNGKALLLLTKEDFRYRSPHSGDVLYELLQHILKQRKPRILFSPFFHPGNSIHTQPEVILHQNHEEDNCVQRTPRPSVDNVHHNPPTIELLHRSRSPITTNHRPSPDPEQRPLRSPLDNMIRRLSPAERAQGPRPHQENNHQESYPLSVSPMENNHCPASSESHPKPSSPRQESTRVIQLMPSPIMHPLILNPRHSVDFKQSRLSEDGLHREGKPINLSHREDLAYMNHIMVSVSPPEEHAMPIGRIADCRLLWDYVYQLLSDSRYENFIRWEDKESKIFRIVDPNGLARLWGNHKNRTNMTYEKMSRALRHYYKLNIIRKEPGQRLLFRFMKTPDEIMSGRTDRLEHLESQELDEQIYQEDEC
# Chain of CRX (O43186 whole entry): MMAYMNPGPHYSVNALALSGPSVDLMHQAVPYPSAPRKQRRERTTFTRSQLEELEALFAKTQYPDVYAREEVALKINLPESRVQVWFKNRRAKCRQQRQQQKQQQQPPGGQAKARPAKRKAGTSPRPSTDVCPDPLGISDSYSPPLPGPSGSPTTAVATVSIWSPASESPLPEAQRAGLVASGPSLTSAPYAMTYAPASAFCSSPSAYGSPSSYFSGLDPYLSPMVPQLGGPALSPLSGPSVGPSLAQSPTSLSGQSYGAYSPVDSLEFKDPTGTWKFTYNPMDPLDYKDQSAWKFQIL
# Chain of HSF1 (Q00613 whole entry): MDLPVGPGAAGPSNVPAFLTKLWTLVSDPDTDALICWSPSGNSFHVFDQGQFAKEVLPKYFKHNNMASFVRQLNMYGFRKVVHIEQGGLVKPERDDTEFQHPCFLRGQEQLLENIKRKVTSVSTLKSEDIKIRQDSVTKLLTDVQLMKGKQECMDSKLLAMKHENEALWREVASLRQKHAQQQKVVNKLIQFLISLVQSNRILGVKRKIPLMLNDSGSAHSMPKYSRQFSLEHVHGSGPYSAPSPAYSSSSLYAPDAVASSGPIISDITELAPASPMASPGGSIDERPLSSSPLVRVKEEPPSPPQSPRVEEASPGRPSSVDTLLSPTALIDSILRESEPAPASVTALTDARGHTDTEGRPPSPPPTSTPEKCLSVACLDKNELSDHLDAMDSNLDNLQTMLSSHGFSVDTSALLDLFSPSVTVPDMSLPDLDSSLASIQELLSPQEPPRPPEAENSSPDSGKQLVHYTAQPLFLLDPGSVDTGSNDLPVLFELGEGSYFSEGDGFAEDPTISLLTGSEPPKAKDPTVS
# Chain of ETV1 (P50549 whole entry): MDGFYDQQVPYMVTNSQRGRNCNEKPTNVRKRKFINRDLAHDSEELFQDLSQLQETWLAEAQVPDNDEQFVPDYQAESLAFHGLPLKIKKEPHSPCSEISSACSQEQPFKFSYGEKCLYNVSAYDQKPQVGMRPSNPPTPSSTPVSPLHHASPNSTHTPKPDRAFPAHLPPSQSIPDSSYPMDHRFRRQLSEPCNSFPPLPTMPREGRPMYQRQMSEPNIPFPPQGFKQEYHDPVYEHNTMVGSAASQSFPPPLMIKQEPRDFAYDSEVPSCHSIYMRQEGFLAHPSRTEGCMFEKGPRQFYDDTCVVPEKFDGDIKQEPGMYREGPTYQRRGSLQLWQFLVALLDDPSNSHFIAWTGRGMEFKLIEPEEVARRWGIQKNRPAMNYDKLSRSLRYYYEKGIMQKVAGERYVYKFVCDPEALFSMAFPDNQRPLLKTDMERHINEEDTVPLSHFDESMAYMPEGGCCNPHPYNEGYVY
# Chain of ELF4 (Q99607 whole entry): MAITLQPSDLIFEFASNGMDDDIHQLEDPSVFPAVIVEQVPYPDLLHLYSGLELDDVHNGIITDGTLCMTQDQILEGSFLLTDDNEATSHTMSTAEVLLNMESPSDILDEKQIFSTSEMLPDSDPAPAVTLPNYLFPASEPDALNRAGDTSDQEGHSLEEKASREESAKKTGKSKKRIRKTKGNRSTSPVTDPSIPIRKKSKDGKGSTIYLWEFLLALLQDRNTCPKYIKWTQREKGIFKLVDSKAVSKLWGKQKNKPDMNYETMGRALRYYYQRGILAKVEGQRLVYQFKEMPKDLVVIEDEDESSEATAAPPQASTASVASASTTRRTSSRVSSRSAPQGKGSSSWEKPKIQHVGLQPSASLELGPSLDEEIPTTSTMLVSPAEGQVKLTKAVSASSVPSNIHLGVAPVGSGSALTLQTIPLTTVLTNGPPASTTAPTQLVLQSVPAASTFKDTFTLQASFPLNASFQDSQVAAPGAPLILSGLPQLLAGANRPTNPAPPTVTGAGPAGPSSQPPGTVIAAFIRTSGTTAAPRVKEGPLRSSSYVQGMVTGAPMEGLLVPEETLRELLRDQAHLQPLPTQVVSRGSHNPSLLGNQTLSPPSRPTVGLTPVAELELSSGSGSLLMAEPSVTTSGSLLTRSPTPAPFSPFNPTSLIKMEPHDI
# Chain of ETV5 (P41161 whole entry): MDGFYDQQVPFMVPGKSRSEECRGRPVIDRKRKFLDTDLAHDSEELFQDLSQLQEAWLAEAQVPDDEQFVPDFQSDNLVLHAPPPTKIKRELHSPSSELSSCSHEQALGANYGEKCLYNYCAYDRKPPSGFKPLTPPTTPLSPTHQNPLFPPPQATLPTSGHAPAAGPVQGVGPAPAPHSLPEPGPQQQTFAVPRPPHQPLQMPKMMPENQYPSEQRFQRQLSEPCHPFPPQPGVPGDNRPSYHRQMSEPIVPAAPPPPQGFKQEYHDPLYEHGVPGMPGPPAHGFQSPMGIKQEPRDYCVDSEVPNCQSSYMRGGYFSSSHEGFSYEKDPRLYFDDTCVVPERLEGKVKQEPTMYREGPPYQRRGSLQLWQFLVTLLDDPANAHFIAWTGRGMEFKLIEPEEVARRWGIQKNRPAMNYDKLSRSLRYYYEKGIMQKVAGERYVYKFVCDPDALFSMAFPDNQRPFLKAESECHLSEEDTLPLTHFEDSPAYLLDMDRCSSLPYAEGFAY
sequence,measurement,setting,value
TTCTTG,binding signal,FEV,"1.29 fold enrichment (6-mer frequency, TF over GST control)"
same,binding signal,ETV5,"1.41 fold enrichment (6-mer frequency, TF over GST control)"
same,binding signal,HSF1,"1.98 fold enrichment (6-mer frequency, TF over GST control)"
same,binding signal,SPIC,"1.31 fold enrichment (6-mer frequency, TF over GST control)"
same,binding signal,ELF4,"1.43 fold enrichment (6-mer frequency, TF over GST control)"
same,binding signal,ELK4,"1.34 fold enrichment (6-mer frequency, TF over GST control)"
same,binding signal,ETV2,"1.18 fold enrichment (6-mer frequency, TF over GST control)"
same,binding signal,ELF3,"1.46 fold enrichment (6-mer frequency, TF over GST control)"
same,binding signal,CRX,"1.55 fold enrichment (6-mer frequency, TF over GST control)"
same,binding signal,ETV1,"1.47 fold enrichment (6-mer frequency, TF over GST control)"
same,binding signal,ERF,"1.56 fold enrichment (6-mer frequency, TF over GST control)"
same,binding signal,ETV3L,"1.56 fold enrichment (6-mer frequency, TF over GST control)"
same,binding signal,ETS2,"1.39 fold enrichment (6-mer frequency, TF over GST control)"
same,binding signal,SPDEF,"1.28 fold enrichment (6-mer frequency, TF over GST control)"
same,binding signal,ETV7,"1.48 fold enrichment (6-mer frequency, TF over GST control)"
same,binding signal,ELF5,"1.39 fold enrichment (6-mer frequency, TF over GST control)"
same,binding signal,ETV3,"1.47 fold enrichment (6-mer frequency, TF over GST control)"
same,binding signal,ETV6,"1.38 fold enrichment (6-mer frequency, TF over GST control)"
